Screens (PubChem BioAssay)
An excerpt weighted towards active compounds, which were near 6.9% of everything screened.
Giardia kill = kills Giardia lamblia; Giardia lamblia trophozoite viability; activity change, % at 7.66 µM, hits read low; 340,000 tested, 0.15% active; in the data active = activity change below about -80%; inconclusive = between about -30% and that limit;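 note: parasites exposed to compound for two days anaerobically before the ATP read; % is set by controls: 0 for no effect and ±100 for the full control effect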
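Giardia lamblia trophozoites (100 cells/well) were incubated with compounds for 48 h at 37 deg C under anaerobic conditions. Viability was read as ATP content by one-step luminescence after 15-30 min at room temperature.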
S-ASM inh = human S-ASM enzyme inhibition | P17405 | placental ASM, HMU-PC fluorogenic substrate, 60 min | Potency, µM (titrated, usually from 57.5 µM), for inactives: top-dose activity change, negative = inhibition, hits mostly inhibitors | 340,000 tested, 0.006% active | AID 504937; note: potency is the fitted concentration of half-maximal effect
Target sequence (P17405 47-631 limits assumed): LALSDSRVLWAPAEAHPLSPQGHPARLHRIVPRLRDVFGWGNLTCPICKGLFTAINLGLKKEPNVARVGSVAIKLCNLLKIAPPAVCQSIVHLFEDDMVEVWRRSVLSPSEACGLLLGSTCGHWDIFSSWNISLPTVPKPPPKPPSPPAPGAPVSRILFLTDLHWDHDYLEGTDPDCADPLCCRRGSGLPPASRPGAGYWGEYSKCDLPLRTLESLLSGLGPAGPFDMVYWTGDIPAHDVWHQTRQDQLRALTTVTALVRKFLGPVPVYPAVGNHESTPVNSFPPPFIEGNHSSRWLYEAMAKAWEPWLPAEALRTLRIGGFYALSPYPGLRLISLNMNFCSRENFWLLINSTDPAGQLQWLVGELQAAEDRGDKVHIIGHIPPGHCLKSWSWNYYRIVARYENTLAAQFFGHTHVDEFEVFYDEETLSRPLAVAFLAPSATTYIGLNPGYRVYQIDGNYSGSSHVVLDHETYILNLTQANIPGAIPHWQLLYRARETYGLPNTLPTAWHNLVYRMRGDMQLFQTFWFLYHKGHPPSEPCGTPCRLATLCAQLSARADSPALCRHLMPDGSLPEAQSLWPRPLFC
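Fluorescence read-out (Ex 386 nm, Em 447 nm) after stopping the reaction at pH 10. Enzyme: ASM from human placenta; substrate HMU-PC0, 9 uM final; 60 min, 37 °C. Compound preincubation 10 min, ambient temperature.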
MCF10A rereplic = induces DNA re-replication in MCF 10a normal breast cells | MCF 10A DNA re-replication, Hoechst nuclear intensity, 48 h | Potency, µM (doses to about 46.1 µM), for the others: at the top dose activity, positive = re-replication, actives largely listed as activators | 350,000 tested, 2.9% active | AID 624296; note: potency is the fitted concentration of half-maximal effect; % of control where 0% means no effect; nearly all actives have a fitted effect of over 50% in size
SW480 rereplic = inducers of DNA re-replication in SW480 colon cancer cells; SW480 DNA re-replication, Hoechst DNA content imaging, 48 h; Potency, µM (highest dose often 46.1 µM), for the others: at the top dose re-replication activation, most hits filed as activators; 340,000 tested, 1.8% active; AID 624297; note: potency is the fitted concentration of half-maximal effect; % of control where 0% means no effect; nearly all actives have a fitted effect of over 55% in size
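250 cells/well; 23 nL cpd via pin tool; 48 hr, 37 C, 5% CO2; Hoechst 40 min; imager read of total nuclear intensity, ex 405/em 500-530 nm.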
KB-3-1 cytotox = KB-3-1 parental cell cytotoxicity | KB-3-1 viability, CellTiter-Glo ATP luminescence, 72 h | Potency, µM (series often up to 46.1 µM), actives largely listed as cytotoxic | AID 1347075 | 400,000 tested, 1.4% active; note: potency is the fitted concentration of half-maximal effect; % is set by controls: 0 for no effect and ±100 for the full control effect; nearly all actives have a fitted effect of over 60% in size
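Parental KB-3-1 adenocarcinoma cells in phenol-red-free DMEM with 10% FBS were pin-treated with compounds at several concentrations, incubated 72 h at 37 °C, and viability read by CellTiter-Glo luminescence; concentration-effect curves were fitted after normalization.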
KB-V1 cytotox = KB-V1 MDR subline cytotoxicity; KB-V1 MDR cells viability, CellTiter-Glo, 72 h; AID 1347076; Potency, µM (doses to about 46.1 µM), most hits filed as cytotoxic; 400,000 tested, 3.4% active; note: potency is the fitted concentration of half-maximal effect; % is set by controls: 0 for no effect and ±100 for the full control effect; nearly all actives have a fitted effect of over 60% in size
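KB-V1, DMEM (no phenol red) + 10% FBS; cpd pin-transferred, titration series; 72 h, 37 degrees C; CellTiter-Glo, luminescence. Data normalized, curve-fit.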
Active calls of the source: *. Unless noted, calls come from the whole dose curve; as a rule, active = well fitted curve in the direction sought with a large enough effect; inconclusive = small, poorly fitted or top-dose-only effect, or another doubt; inactive = no such curve, though single readings can be large; an effect the other way counts as inactive or inconclusive.

How did O=C(NC1CCCCC1)C(c1ccnc2ccccc12)n1c(=O)c(-c2cc3ccccc3[nH]2)nc2ccccc21 (centres undefined) do in these assays?
KB-3-1 cytotox: inconclusive; KB-V1 cytotox: inactive

Results for CC1(C)N=C(SCc2ccc(F)cc2)c2ccccc2N1 ?
KB-3-1 cytotox: inactive; KB-V1 cytotox: inconclusive

What do the screens show for `COc1cccc(CNc2nc(Cl)nc3nc[nH]c23)c1`?
Giardia kill: -4.4; KB-3-1 cytotox: inactive; KB-V1 cytotox: inactive

How did COc1ccc2cc(-c3ccn[nH]3)ccc2c1 do in these assays?
Giardia kill: -10.0; S-ASM inh: -0.1%; MCF10A rereplic: 12.7%; SW480 rereplic: 0.7%; KB-3-1 cytotox: 7.31µM*; KB-V1 cytotox: inconclusive

What do the screens show for `COc1ccc(NC(=O)CN(c2ccc(C)cc2)S(=O)(=O)c2cccs2)cc1`?
KB-3-1 cytotox: inactive; KB-V1 cytotox: inactive

What do the screens show for `COc1nc(Nc2ccc([N+](=O)[O-])cc2)nc(NC(C)C)n1`?
Giardia kill: 16.5; S-ASM inh: -6.2%; MCF10A rereplic: 2.3%; SW480 rereplic: -8.1%; KB-3-1 cytotox: inactive; KB-V1 cytotox: 11.6µM*

What do the screens show for `Cc1cccn2c(=O)c3cc(C(=O)NC4CCCCC4)c(=N)n(Cc4ccc(F)cc4)c3nc12`?
Giardia kill: 48.9; S-ASM inh: 212.6%; MCF10A rereplic: inconclusive; SW480 rereplic: 1.3µM*; KB-3-1 cytotox: inactive; KB-V1 cytotox: inactive

What do the screens show for `Cc1ccc(CSc2c(C)cnc3c2c(=O)n(C)c(=O)n3C)cc1`?
KB-3-1 cytotox: inactive; KB-V1 cytotox: inconclusive

How did CC1CC(C)CN(C(=S)Nc2ccc(OC(F)F)cc2)C1 (centres undefined) do in these assays?
Giardia kill: -3.3; S-ASM inh: -4.2%; MCF10A rereplic: 18.0%; SW480 rereplic: -5.9%; KB-3-1 cytotox: inactive; KB-V1 cytotox: 20.6µM*

What do the screens show for `Cc1ccc(NC(=O)COC(=O)COc2cccc3c2OC(C)(C)C3)c(C)c1`?
Giardia kill: 12.0; MCF10A rereplic: -0.8%; SW480 rereplic: -61.8%; KB-3-1 cytotox: inactive; KB-V1 cytotox: inactive

What do the screens show for `O=C(c1ccccc1)N1CCN(Cc2ccccc2)CC1`?
Giardia kill: 3.1; S-ASM inh: -1.2%; MCF10A rereplic: 13µM*; SW480 rereplic: 17.0%; KB-3-1 cytotox: inactive; KB-V1 cytotox: inactive

How did CCOc1ccccc1NC(=O)c1ccc2c(c1)CCCN2S(C)(=O)=O do in these assays?
KB-3-1 cytotox: inactive; KB-V1 cytotox: inactive

What do the screens show for `COc1ccc(Cl)cc1NC(=O)c1nn(C)c2c1CS(=O)(=O)c1ccccc1-2`?
KB-3-1 cytotox: inactive; KB-V1 cytotox: inactive

What do the screens show for `CC(C)CNC(=S)NNC(=O)c1csc2c1CCC(C)C2` (centres undefined)?
Giardia kill: 4.1; S-ASM inh: -1.4%; MCF10A rereplic: 18.5%; SW480 rereplic: -5.3%; KB-3-1 cytotox: inactive; KB-V1 cytotox: 7.31µM*

What do the screens show for `CCOC(=O)C(=O)Nc1ccccc1C(=O)NCc1ccccc1`?
Giardia kill: 9.5; S-ASM inh: -4.6%; MCF10A rereplic: 2.7%; SW480 rereplic: -0.4%; KB-3-1 cytotox: inactive; KB-V1 cytotox: inactive

What do the screens show for `Cc1ccccc1Nc1nc(-c2ccccc2)c(C(=O)Nc2cccnc2)s1`?
Giardia kill: 4.1; S-ASM inh: 158.4%; MCF10A rereplic: 23.1µM*; SW480 rereplic: inconclusive; KB-3-1 cytotox: inactive; KB-V1 cytotox: inactive
